Akt phos inh – inhibitors of Akt phosphorylation; Neuro2A IGF-stimulated pAkt S473 HTRF, 20 min; active compounds read low; activity change, % for hits at 50 µM; 0.32% of 360,000 active; in the data active = activity change below about -80%; inconclusive = mostly about -51% to -80%; also: % is scaled to controls: 0 for no effect and ±100 for the full control effect
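Neuro2A cells in DMEM with 0.5% FBS, overnight at 37 deg C, given compound at single 50 µM final, then IGF (6 nM final) for 20 min at 37 deg C. Lysed; phospho-Akt Ser473 by HTRF after 24 h, 665/615 ratio.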
Vif-APOBEC3G blk – blocks the Vif interaction with human APOBEC3G; Q9HC16; HeLa A3G-eYFP + Vif (tagged APOBEC3G with the HIV-1 protein that degrades it), YFP fluorescence, overnight; Potency, µM (top dose mostly 46.1 µM), inactives show at the top dose activity, negative = active, hits mostly inhibitors; 0.076% of 410,000 active; AID 602310; also: potency is read from the fitted curve at half-maximal effect; % is scaled to controls: 0 for no effect and ±100 for the full control effect; nearly all actives have a fitted effect of over 60% in size
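Read-out is eYFP fluorescence (Ex 488/Em 500-530) from Vif-expressing HeLa A3G-eYFP cells; more signal means A3G escaped Vif-mediated degradation. Cells plated overnight, compound pinned in, incubated overnight at 37 deg C.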
PTAP TSG101 blk – blocks PTAP/TSG101 interaction to inhibit HIV-1 budding; Q99816; Fluorescence polarization, FITC-PTAP peptide / Tsg101 binding; Potency, µM (top dose mostly 115 µM), without a hit: top-dose activity change, negative = inhibition, hits mostly inhibitors; 340,000 tested, under 10 active; AID 493005; active = well fitted inhibition curve with a large enough effect in the main read-out, with a control signal flat, not every such curve was filed as active; inconclusive = small, poorly fitted or top-dose-only effect, or effect the other way, or a change in a side signal; inactive = no such curve, though single readings can be large or run the other way; also: potency is read from the fitted curve at half-maximal effect; % of control where 0% means no effect
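Fluorescence anisotropy tracks displacement of a FITC-tagged PTAP peptide (50 nM) from the Tsg101 binding domain (10 uM), following a 20 min room-temperature incubation at pH 7.5.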
Vif-APOBEC3F blk – blocks the Vif interaction with APOBEC3F | HeLa A3F-eYFP + Vif (tagged APOBEC3F with the HIV-1 protein that degrades it), YFP fluorescence increase | Potency, µM (titrated, usually from 46.1 µM), for the others: top-dose activity, negative = active | 0.2% of 390,000 active | AID 602313; also: potency is read from the fitted curve at half-maximal effect; % of control where 0% means no effect; nearly all actives have a fitted effect of over 65% in size
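Fluorescence increase (Ex 488/Em 500-530) after overnight compound treatment at 37 deg C flags inhibition of Vif-driven A3F-eYFP loss in stable HeLa A3F-eYFP/Vif cells seeded overnight beforehand.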
ASM inhibitor – blocks human secretory acid sphingomyelinase; P17405; placental ASM, HMU-PC fluorogenic substrate, 60 min; Potency, µM (doses to about 57.5 µM), inactives show at the highest dose activity change, negative = inhibition, most hits filed as inhibitors; 0.006% of 340,000 active; AID 504937; also: potency is read from the fitted curve at half-maximal effect
Target sequence (P17405 47-631 limits assumed): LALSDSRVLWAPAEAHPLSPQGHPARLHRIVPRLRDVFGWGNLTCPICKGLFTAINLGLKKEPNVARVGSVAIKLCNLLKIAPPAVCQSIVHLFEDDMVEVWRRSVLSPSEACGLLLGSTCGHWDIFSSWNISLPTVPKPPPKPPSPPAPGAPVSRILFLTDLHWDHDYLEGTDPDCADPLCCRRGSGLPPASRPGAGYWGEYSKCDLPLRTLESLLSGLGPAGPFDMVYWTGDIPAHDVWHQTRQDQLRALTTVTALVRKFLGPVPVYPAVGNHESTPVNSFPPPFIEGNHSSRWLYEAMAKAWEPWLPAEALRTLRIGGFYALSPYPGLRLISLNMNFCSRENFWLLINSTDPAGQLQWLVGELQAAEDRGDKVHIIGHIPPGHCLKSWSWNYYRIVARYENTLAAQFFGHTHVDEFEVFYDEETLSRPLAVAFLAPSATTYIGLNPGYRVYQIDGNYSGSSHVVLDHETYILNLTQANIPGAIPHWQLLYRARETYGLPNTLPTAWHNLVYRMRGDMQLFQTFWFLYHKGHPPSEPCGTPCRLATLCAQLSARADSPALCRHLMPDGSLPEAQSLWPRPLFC
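Fluorogenic HMU-PC substrate (9 uM final) is turned over by placental ASM in 60 min at 37 C after a 10 min compound preincubation. Reaction ended by alkaline stop (pH 10), with fluorescence read at 386/447 nm.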
12-LOX inh – inhibitors of human 12S-lipoxygenase ALOX12; purified 12hLO, xylenol orange hydroperoxide absorbance; Potency, µM (doses to about 108 µM), without a hit: at the highest dose activity change, negative = inhibition, actives largely listed as inhibitors; 1.1% of 580,000 active; also: potency is read from the fitted curve at half-maximal effect; % is scaled to controls: 0 for no effect and ±100 for the full control effect
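Purified human 12hLO at 150 nM in 25 mM Hepes, 0.01% Triton X-100, pH 7.0, preincubated 15 min at room temperature with compound. Reaction started with 40 uM arachidonic acid, 30 min at room temperature. Hydroperoxide measured by Fe-xylenol orange, 573/405 nm absorbance ratio.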
* hit, by the source's call. Hits are enriched below; roughly 1.4% of the tested compounds scored in any of these assays. Unless noted, calls follow the shape of the dose curve; as a rule, active = well fitted curve in the direction sought with a large enough effect; inconclusive = small, poorly fitted or top-dose-only effect, or another doubt; inactive = no such curve, though single readings can be large; an effect the other way counts as inactive or inconclusive.

Screening CC(C)(C)c1ccc(C(=O)C(=O)N(Cc2cccs2)C2CC2)cc1 returned 12-LOX inh 7%.
`COc1ccc(C2C(C#N)=C(N)Oc3cc(O)ccc32)cc1Cl` (stereo unspecified) gave Akt phos inh inactive, Vif-APOBEC3G blk -30%, PTAP TSG101 blk -3%, Vif-APOBEC3F blk -8%, ASM inhibitor 0% and 12-LOX inh 32µM*.
`CCCSc1nnc(N2C(=O)C(O)=C(C(=O)c3ccco3)C2c2ccccc2F)s1` (stereo unspecified) gave Akt phos inh inactive, Vif-APOBEC3G blk inconclusive, PTAP TSG101 blk -3%, Vif-APOBEC3F blk 3.2µM*, ASM inhibitor 9% and 12-LOX inh 40µM*.
Screening S=C(NCc1ccc(Cl)cc1)Nc1ccc(Br)cn1 returned 12-LOX inh 4.5µM*.
`O=C(CCl)NCCNC(=O)c1cc(OCC(F)(F)F)ccc1OCC(F)(F)F` gave Akt phos inh inactive, Vif-APOBEC3G blk 0%, PTAP TSG101 blk -1%, Vif-APOBEC3F blk 1%, ASM inhibitor -1% and 12-LOX inh -17%.
For Cc1ccc(C2=NN(S(=O)(=O)c3ccccc3)C(c3ccccc3O)C2)cc1 (stereo unspecified) the results were Akt phos inh inactive, Vif-APOBEC3G blk 8%, PTAP TSG101 blk 2%, Vif-APOBEC3F blk 25µM*, ASM inhibitor -18% and 12-LOX inh -17%.
`CCN(CC)CC(=O)Nc1c(-c2ccccc2)c2cc(Br)ccc2[nH]c1=O` gave 12-LOX inh 76%.
For CCN(NC(=O)c1ccc(CNC(N)=O)cc1)c1ccc(C)cc1 the results were 12-LOX inh 7%.
`O=C(Cn1nc(-c2ccc(F)cc2)ccc1=O)NC1CCCc2c1[nH]c1ccccc21` (stereo unspecified) gave 12-LOX inh 35µM*.
For O=C(Cn1cc(C(=S)N2CCOCC2)c2ccccc21)N1CCOCC1 the results were Akt phos inh inactive, Vif-APOBEC3G blk 1%, PTAP TSG101 blk 1%, Vif-APOBEC3F blk -2%, ASM inhibitor 3% and 12-LOX inh inconclusive.
Nc1nccnc1C(=O)NCCCNc1ccc(C(F)(F)F)cn1 was read as 12-LOX inh 0%.
Screening Nn1c(Cc2ccc(Br)cc2)n[nH]c1=S returned Akt phos inh inactive, Vif-APOBEC3G blk 2%, PTAP TSG101 blk -2%, Vif-APOBEC3F blk -10%, ASM inhibitor -1% and 12-LOX inh 28µM*.
For COc1ccc(C2(CNC(=O)CCC(=O)O)CCCC2)cc1 the results were Akt phos inh -115%*, Vif-APOBEC3G blk 2%, PTAP TSG101 blk -1%, Vif-APOBEC3F blk -7%, ASM inhibitor -1% and 12-LOX inh 6%.
Screening NC(=S)N/N=C\c1ccc(-c2cccc(Cl)c2Cl)o1 returned Akt phos inh -122%*, Vif-APOBEC3G blk inconclusive, PTAP TSG101 blk -1%, Vif-APOBEC3F blk inconclusive, ASM inhibitor 6% and 12-LOX inh inconclusive.
O=C(NC1CCCc2c1[nH]c1ccccc21)c1n[nH]c2c1CCCC2 (stereo unspecified) was read as 12-LOX inh 22µM*.
`O=[S+]1([O-])NCC2(CCCN(Cc3ccc(C(F)(F)F)cc3)C2)Nc2ccccc21` (stereo unspecified) gave 12-LOX inh 33%.
CC(C)CNC(=O)C(=O)NC1CC(C)(C)NC(C)(C)C1 was read as 12-LOX inh 20%.
`CN(C)c1ccc(C(=O)N2CCC3(CC2)NC(=O)N(c2cccc(F)c2)N3)cc1` gave 12-LOX inh 5µM*.
For O=[N+]([O-])c1cc(Br)c(O)c(/C=N/Nc2nnnn2-c2cccc3ccccc23)c1 the results were Akt phos inh inactive, Vif-APOBEC3G blk -5%, PTAP TSG101 blk -6%, Vif-APOBEC3F blk 7%, ASM inhibitor 31% and 12-LOX inh 11µM*.
Screening CCOC(=O)c1cc(-c2ccc(/C=C3/C(=O)NC(=O)C(C#N)=C3C)o2)ccc1Cl returned Vif-APOBEC3G blk -10%, PTAP TSG101 blk -14%, Vif-APOBEC3F blk -3%, ASM inhibitor -6% and 12-LOX inh inconclusive.
COc1ccc(CC(=O)OCC(=O)Nc2ncc(Cl)c(C)c2Cl)cc1 was read as Akt phos inh inactive, Vif-APOBEC3G blk 0%, PTAP TSG101 blk -8%, Vif-APOBEC3F blk 10%, ASM inhibitor -4% and 12-LOX inh 11µM*.
CCOc1ccc(NC(C)(CC)c2nnnn2-c2c(C)cccc2C)cc1 (stereo unspecified) was read as 12-LOX inh -29%.
`O=C(NC(=S)Nn1cnnc1)c1ccccc1` gave Akt phos inh inactive, Vif-APOBEC3G blk -1%, PTAP TSG101 blk -2%, Vif-APOBEC3F blk 7%, ASM inhibitor 0% and 12-LOX inh 35µM*.
Screening CCCCNC(=O)C1CCN(C(=O)c2ccc(C(F)(F)F)cc2)CC1 returned 12-LOX inh -3%.
Screening Cc1ccsc1/C=N/N(Cc1ccccc1)c1ccccc1 returned 12-LOX inh -10%.
`CC(=O)NC1(C)CCN(Cc2ccccc2-c2cccc(C(C)=O)c2)C1` (stereo unspecified) gave 12-LOX inh 35µM*.
O=C(CCc1ccco1)N(Cc1cccs1)C1CC1 was read as 12-LOX inh -31%.
For O=C(COc1ccc(Cl)cc1)c1ccc(Cl)cc1Cl the results were 12-LOX inh 8%.
COc1ccc2c(C)cc(SCC(=O)N3CCCCCC3)nc2c1 was read as 12-LOX inh 5%.
`OC[C@@H]1O[C@H](CNCc2ccc(F)cc2)[C@H](N2CCOCC2)[C@@H]1O` gave 12-LOX inh 28µM*.

From PubChem BioAssay
